Test results taken from PubChem BioAssay AID588342 (National Center for Advancing Translational Sciences (NCATS), 2011).
“And” between values parts separate entries of the source, which are not always exact repeats. Identical values can stand only once. About 25,000 (6.9%) of roughly 360,000 compounds were called active. About 9% were inconclusive and are not listed. The list comes from a sample in which actives are over-represented; it also holds similar structures and randomly drawn compounds. Unmarked numbers belong to inactive results. The call rests on the fitted dose curve; in most records, active means well fitted inhibition curve with a large enough effect; inconclusive means small, poorly fitted or top-dose-only effect; inactive means flat fitted curve, though single readings scatter.

biological target: Luciferin 4-monooxygenase (Photinus pyralis) (UniProt P08659); experiment: qHTS profiling assay for firefly luciferase inhibitor/activator using purifed enzyme and Km concentrations of substrates (counterscreen for miR-21 project); conditions: purified FLuc, luminescence inhibition; series mostly up to 57.5 µM; activity change, negative = inhibition: at the top concentration; further: nearly all actives have a fitted effect of over 55% in size;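 on activity change, negative = inhibition: plate controls were vehicle for no effect and reference inhibitor for full effect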
Sequence (P08659 whole entry, looked up): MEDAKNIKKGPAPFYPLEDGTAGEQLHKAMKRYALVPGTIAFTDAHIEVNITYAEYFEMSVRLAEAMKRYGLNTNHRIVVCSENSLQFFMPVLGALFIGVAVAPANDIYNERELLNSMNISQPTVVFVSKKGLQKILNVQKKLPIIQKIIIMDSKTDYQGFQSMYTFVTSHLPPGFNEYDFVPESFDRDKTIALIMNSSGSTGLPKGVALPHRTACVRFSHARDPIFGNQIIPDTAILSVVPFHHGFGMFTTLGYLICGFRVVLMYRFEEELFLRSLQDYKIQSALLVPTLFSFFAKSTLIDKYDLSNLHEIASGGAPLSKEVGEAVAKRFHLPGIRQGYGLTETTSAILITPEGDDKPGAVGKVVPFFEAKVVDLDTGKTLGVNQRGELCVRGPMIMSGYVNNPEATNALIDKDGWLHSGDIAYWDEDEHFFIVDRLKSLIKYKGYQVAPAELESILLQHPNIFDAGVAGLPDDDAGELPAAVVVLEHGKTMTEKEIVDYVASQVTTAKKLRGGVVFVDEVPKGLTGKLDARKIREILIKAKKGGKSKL
Procedure, shortened: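 Biochemical qHTS of compounds, final roughly 60 µM downward over six points, against 10 nM purified firefly luciferase using Km concentrations of substrates (10 uM D-luciferin, 10 uM ATP) in Tris acetate pH 7.5 buffer; luminescence output.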
Potency means the concentration at half of the fitted maximal effect.

CCOC(=O)c1c(C)nc2c(c1C)c(=O)oc1ccccc12 was tested, and the Potency was 16.9 µM (active).
In the case of N#Cc1c(N2CCCCC2)nc(N)c2c(N)nc(SCC(=O)O)cc12, the Potency was 8.49 µM (active).
With O=S(=O)(Nc1ccc2nc(N3CCOCC3)sc2c1)c1ccccc1 the Potency was 21.3 µM (active).
In the case of NC(=O)COc1ccc(C23CC4CC(CC(C4)C2)C3)cc1, the Potency was 12 µM (active).
For CCCn1nc(NS(=O)(=O)c2ccccc2)c2cc3cc(C)ccc3nc21, the Potency was 16.9 µM (active).
For Cc1cc(-c2ccccc2)n2nc(C)c(-c3ccccc3)c2n1, the Potency was 16.9 µM (active).
CN(C)c1ccc(N/C=C/C(=O)C(F)(F)F)cc1 was tested, and the Potency was 10.7 µM (active).
For O=C(N/N=C/c1cc2c(cc1Br)OCO2)C1COc2ccccc2O1 (stereo unspecified), the Potency was 13.5 µM (active).
With Brc1ccc(-c2nnc(-c3ccccc3)o2)o1 the Potency was 6.01 µM (active).
Brc1ccc(-c2noc(-c3ccccc3)n2)o1 was tested, and the Potency was 2.13 µM (active) and 1.35 µM (active).

In order of falling “activity change, negative = inhibition” value:
1. Cc1cc(-n2nc(C)cc2C)n2nc(C)c(-c3ccccc3)c2n1  5.57%
2. COc1ccc(-c2nc3c4ccccc4n(CC(=O)Nc4ccc(C(C)=O)cc4)c(=O)n3n2)cc1  5.2%
3. Cc1ccc(C)n1-c1nnc(N2CCC(C(=O)NCc3ccccc3Cl)CC2)s1  4.23%
4. Cc1ccc(/C=C2\CCn3c2nc2cc(C(=O)O)ccc2c3=O)c(C)c1  4.09%
5. CN(CC(=O)Nc1cccc(F)c1)C(=O)CC1CCCC1  3.45%
6. CNC(=S)NNC(=O)c1ccc(N(C)C)cc1  3.3%
7. CCN(CC)c1nn2c(=O)c(C(=O)NCCc3ccccc3)cnc2s1  3.21%
8. Cc1cc(C)c(C#N)c(N2CCC(C(N)=O)CC2)n1  2.33%
9. CCCn1nc(NS(=O)(=O)c2ccc(F)cc2)c2cc3ccccc3nc21  1.89%
10. COc1ccccc1CNC(=O)CCCn1c(=O)c2ccccc2n(CC(=O)Nc2ccc(C)cc2Cl)c1=O  1.77%
11. Cc1ccc(Cc2nc3ccccc3nc2SCC(=O)Nc2cccc(C(F)(F)F)c2)cc1  1.52%
12. Cc1ccc2nc(NC(=O)c3nc(SCc4ccccc4F)ncc3Cl)sc2c1  1.12%
13. NC(=O)COc1ccc(NC(=O)c2ccccc2-c2ccccc2)cc1  0.603%
14. CC(=O)N(C)c1ccc(NC(=O)C(F)(F)F)cc1  0.386%
15. COc1ccc(NC(=O)C2CCC(CNS(=O)(=O)c3csc(C(N)=O)c3)CC2)cc1OC (stereo unspecified)  -0.339%
16. O=C(NCc1ccccc1CN1CCCC1)C1CCN(S(=O)(=O)c2ccc(Cl)cc2)CC1  -0.436%
17. Cc1csc2nc(COC(=O)c3ccccc3NC(=O)c3ccccc3Cl)cc(=O)n12  -0.468%
18. Cc1cc(C(C)(C)C)n2nc(C)c(-c3ccccc3)c2n1  -0.621%
19. O=S(=O)(c1cccs1)N1CCN(CCOc2ccccc2)CC1  -0.715%
20. NC(=O)COc1ccccc1C(=O)NC12CC3CC(CC(C3)C1)C2  -0.909%
21. Cc1ccccc1-c1cc(C(=O)NCc2cccs2)n(CC2CC(c3cccnc3)=NO2)n1 (stereo unspecified)  -1.1%
22. CCOC(=O)N1CCC(NC(=O)c2ccc3nc(N4CCOCC4)sc3c2)CC1  -1.13%
23. O=C(c1ccc2nc(N3CCOCC3)sc2c1)N1CCN(c2ccc(Cl)cc2)CC1  -1.27%
24. CC1(C(=O)N/N=C/c2cc3c(cc2Br)OCO3)CC1(Br)Br (stereo unspecified)  -1.53%
25. COc1ccccc1N1CC(C(=O)NCCN2C(=O)S/C(=C\c3cccnc3)C2=O)CC1=O (stereo unspecified)  -1.81%
26. O=C1c2ccccc2C(=O)N1CCCc1nc(-c2ccccc2)no1  -2.23%
27. Cn1nc(-c2ccccc2)c(-c2nc(-c3ccc(Cl)cc3)no2)c1Cl  -2.68%
28. CCOC(=O)C1CCCN(CC(=O)Nc2cc(C)c3c(=O)oc4ccccc4c3n2)C1 (stereo unspecified)  -2.78%
29. O=S(=O)(NCC(c1ccco1)N1CCOCC1)c1cc(F)ccc1F (stereo unspecified)  -3.23%
30. O=C(OCc1ccc(Br)cc1)c1cccc(-c2nnc(-c3ccccc3)o2)c1  -4.27%
31. O=C(NCc1ccc2c(c1)CCN2C(=O)c1ccccc1)c1ccccc1  -4.72%
32. CCCc1nn2c(=O)cc(COC(=O)c3ccc(NC(=O)C(C)Oc4ccccc4)cc3)nc2s1 (stereo unspecified)  -6.12%
33. CCCn1nc(NC(=O)C(C)C)c2cc3cc(OC)ccc3nc21  -7.62%
34. O=C(COC(=O)c1ccccc1Br)Nc1nnc(-c2ccccc2)o1  -7.96%
35. CCN(CC)C(=O)CSc1nc2ccsc2c(=O)n1Cc1ccccc1Cl  -8.76%
36. N#Cc1c(-c2ccccc2)cc(-c2ccccc2)nc1SCC(=O)O  -9.04%
37. COc1ccc(Cl)cc1NC(=O)Cn1c(=O)c2ccccc2n2nncc12  -9.12%
38. Fc1ccc(-c2nc(Nc3cccc(Cl)c3)nc3c2COc2ccccc2-3)cc1  -14.4%
39. O=C(CNC(=O)C1COc2ccccc2O1)N/N=C/c1cc(Br)c(O)c(Br)c1 (stereo unspecified)  -14.6%
40. CCOc1ccc(NC(=O)c2c(NC(=O)Cc3ccccc3)sc3c2CCC(C)C3)cc1 (stereo unspecified)  -16.8%
41. CCCCC(=O)Nc1cc(C)c2c(=O)oc3ccccc3c2n1  -17.8%
